From PubChem BioAssay (NCATS)
Several values for one entry are separate records, joined by “and”; a condition that tells them apart may be missing. Equal values may be shown once. Inconclusive results are not listed. Where a call stands in place of a potency, no number is given. Activity calls are given as the source filed them. Calls follow the shape of the full dose curve.

Columns and labels:
[1] = Cytotoxicity counterscreen for inhibitors of SARS-CoV-2 cell entry (AID 1645845); also: nearly all actives have a fitted effect of over 50% in size
Method in brief: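 Expi293F/hACE2 cells seeded overnight; cpd pin-transferred in DMSO, 1 h preincubation, + media, 48 h 37 C 5% CO2; ATPLite 1step luminescence; normalized to cells and no cells.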

[2] = Primary qHTS to identify inhibitors of SARS-CoV-2 cell entry (AID 1645846); details: activity change, negative = inhibition: at 57.1 µM (top of the series) unless noted; also: nearly all actives have a fitted effect of over 45% in size
Method in brief: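 Luminescence readout (Bright-Glo luciferase) 48 h after pseudoparticle addition. HEK293-ACE2 cells, 1500/well; compound pre-incubation 1 h; Normalized to spike PP and bald PP.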

For `CC(C)(C)NCC(O)c1cc(O)cc(O)c1` (stereo not drawn), the Potency [1] was “inactive” and the Potency [2] was “inactive”.

With `Nc1ccc(S(=O)(=O)NC(=O)c2ccccc2)cc1` the Potency [1] was “inactive” and the Potency [2] was “inactive”.

In the case of `CCOC(=O)/C=C(C)/C=C/C=C(C)/C=C/c1c(C)cc(OC)c(C)c1C`, the Potency [1] is reported as “inactive” and the activity change, negative = inhibition [2] is reported as -11.5%.

For `CC(=O)N(c1onc(C)c1C)S(=O)(=O)c1ccc(N)cc1`, the Potency [1] was “inactive” and the Potency [2] was “inactive”.

In the case of `CC(C)(Oc1ccc(Cl)cc1)C(=O)OCCCOC(=O)C(C)(C)Oc1ccc(Cl)cc1`, the Potency [1] is reported as “inactive” and the activity change, negative = inhibition [2] is reported as -28.5%.

For `C[C@@H](O)[C@H]1C(=O)N2C(C(=O)O)=C(SCCN=CN)C[C@H]12`, the Potency [1] was “inactive” and the Potency [2] was “inactive”.

With `COc1ccc(-c2ccc3cc(C(=O)O)ccc3c2)cc1C12CC3CC(CC(C3)C1)C2` the Potency [1] was “inactive” and the activity change, negative = inhibition [2] was -13.5% and -15.7%.

For `O=c1cc[nH]c(=O)[nH]1`, the Potency [1] was “inactive” and the activity change, negative = inhibition [2] was -14.8%.

With `CCCCCCCCCCCCCCCCCC(=O)OCC(O)CO` (stereo not drawn) the Potency [1] was “inactive” and the Potency [2] was “inactive”.

In the case of `O=S(=O)(O)CCS`, the Potency [1] is reported as “inactive”, the Potency [2] is reported as “inactive” and the activity change, negative = inhibition [2] is reported as 1.92%.

In the case of `Cc1cnc(NC(=O)C2=C(O)c3ccccc3S(=O)(=O)N2C)s1`, the Potency [1] is reported as “inactive”, the Potency [2] is reported as “inactive” and the activity change, negative = inhibition [2] is reported as -28.9%.

In the case of `CC(=O)OCC(=O)[C@@]1(O)[C@H](C)C[C@H]2[C@@H]3CCC4=CC(=O)C=C[C@]4(C)[C@@]3(F)[C@@H](O)C[C@@]21C`, the Potency [1] is reported as “inactive” and the Potency [2] is reported as “inactive”.

In the case of `O=C(O)CCC(=O)O`, the Potency [1] is reported as “inactive” and the Potency [2] is reported as “inactive”.

In the case of `CC(C)(C)C(=O)Oc1ccc(S(=O)(=O)Nc2ccccc2C(=O)NCC(=O)O)cc1`, the Potency [1] is reported as “inactive”, the Potency [2] is reported as “inactive” and the activity change, negative = inhibition [2] is reported as -32.8%.

In the case of `CC(=O)OCC(=O)[C@@]1(O)CC[C@H]2[C@@H]3CCC4=CC(=O)C=C[C@]4(C)[C@@]3(F)[C@@H](O)C[C@@]21C`, the Potency [1] is reported as “inactive” and the activity change, negative = inhibition [2] is reported as 2.18%.

With `NCCS(=O)(=O)O` the Potency [1] was “inactive”, the Potency [2] was “inactive” and the activity change, negative = inhibition [2] was -2.14%.

For `CCCCCCCCCCCCSCCOCCO`, the Potency [1] was “inactive” and the Potency [2] was “inactive”.

In the case of `COCCCN1CCC(NC(=O)c2cc(Cl)c(N)c3c2OCC3)CC1`, the Potency [1] is reported as “inactive”, the Potency [2] is reported as “inactive” and the activity change, negative = inhibition [2] is reported as -5.91%.

For `CC(=O)SCC(CC(=O)c1ccc(C)cc1)C(=O)O` (stereo not drawn), the Potency [1] was “inactive” and the Potency [2] was “inactive”.

In the case of `CC(C)Cn1cnc2c(N)nc3ccccc3c21`, the Potency [1] is reported as “inactive”, the Potency [2] is reported as “inactive” and the activity change, negative = inhibition [2] is reported as 0.431% [at 27.1 µM].

With `CCn1cc(C(=O)O)c(=O)c2cnc(N3CCNCC3)nc21` the Potency [1] was “inactive” and the activity change, negative = inhibition [2] was 0.978%.

In the case of `C[C@@H](CN1CC(=O)NC(=O)C1)N1CC(=O)NC(=O)C1`, the Potency [1] is reported as “inactive”, the Potency [2] is reported as “inactive” and the activity change, negative = inhibition [2] is reported as -20%.

In the case of `CC(C)Cc1ccc(C(C)C(=O)O)cc1` (stereo not drawn), the Potency [1] is reported as “inactive”, the Potency [2] is reported as “inactive” and the activity change, negative = inhibition [2] is reported as 0.301%.

With `COc1ccc2cccc(CCNC(C)=O)c2c1` the Potency [1] was “inactive”, the Potency [2] was “inactive” and the activity change, negative = inhibition [2] was -31%.

With `Nc1cc(C(Cl)=C(Cl)Cl)c(S(N)(=O)=O)cc1S(N)(=O)=O` the Potency [1] was “inactive”, the Potency [2] was “inactive” and the activity change, negative = inhibition [2] was -25%.

For `O=C(NCC1CCCCN1)c1cc(OCC(F)(F)F)ccc1OCC(F)(F)F` (stereo not drawn), the Potency [1] was “inactive”, the Potency [2] was “inactive” and the activity change, negative = inhibition [2] was -8.95%.

In the case of `C[N+]1(C)CCCC(OC(=O)C(O)(c2ccccc2)c2ccccc2)C1` (stereo not drawn), the Potency [1] is reported as “inactive” and the activity change, negative = inhibition [2] is reported as -26.9%.

With `COc1ccc(C(=O)CC(=O)c2ccc(C(C)(C)C)cc2)cc1` the Potency [1] was “inactive”, the Potency [2] was “inactive” and the activity change, negative = inhibition [2] was -3.57%.

For `O=C(O)c1ccccc1S`, the Potency [1] was “inactive” and the Potency [2] was “inactive”.

In the case of `NC(CO)(CO)CO`, the Potency [1] is reported as “inactive” and the Potency [2] is reported as “inactive”.

For `O=C(O)/C=C(\CC(=O)O)C(=O)O`, the Potency [1] was “inactive” and the activity change, negative = inhibition [2] was 0.545%.

In the case of `Clc1cccc(Cl)c1NC1=NCCN1`, the Potency [1] is reported as “inactive” and the Potency [2] is reported as “inactive”.

In the case of `O=c1[nH]c(=O)n([C@H]2O[C@H](CO)[C@@H](O)[C@@H]2O)cc1/C=C\Br`, the Potency [1] is reported as “inactive” and the Potency [2] is reported as “inactive”.

In the case of `COc1ccc(C(=O)NCc2ccc(OCCN(C)C)cc2)cc1OC`, the Potency [1] is reported as “inactive” and the activity change, negative = inhibition [2] is reported as -12.5%.

For `CN1C(C(=O)Nc2ccccn2)=C(O)c2ccccc2S1(=O)=O`, the Potency [1] was “inactive”, the Potency [2] was “inactive” and the activity change, negative = inhibition [2] was -89.8%.
